In the supplement of paper PMC13380429:
Structures can show the parent of a compound that is named as a salt.

Experiments:
[1] = system: Vero E6 infected with SARS-CoV-2; assay: morphology score (similarity to uninfected cells); higher = more like uninfected cells; settings: 24 h
[2] = system: Vero E6 infected with SARS-CoV-2; assay: SARS-CoV-2 infection rate relative to infected DMSO; higher = more infection, active = 60 or less; settings: 24 h

`O=c1c(O)c(-c2ccc(O)c(O)c2)oc2cc(O)cc(O)c12` [quercetin] (10 µM) was tested, and the morphology score [1] was 0.0809 and the SARS-CoV-2 infection rate [2] was 102% (inactive).

In the case of `Cc1onc(-c2c(Cl)cccc2Cl)c1C(=O)N[C@@H]1C(=O)N2[C@@H]1SC(C)(C)[C@@H]2C(=O)O` [dicloxacillin] (10 µM), the morphology score [1] is reported as 0.0315 and the SARS-CoV-2 infection rate [2] is reported as 115% (inactive).

With `N[C@@H](Cn1oc(=O)[nH]c1=O)C(=O)O` [L-quisqualic-acid] (10 µM) the morphology score [1] was 0.0395 and the SARS-CoV-2 infection rate [2] was 106% (inactive).

`CN(C)CC[C@H](CSc1ccccc1)Nc1ccc(S(=O)(=O)NC(=O)c2ccc(N3CCN(Cc4ccccc4-c4ccc(Cl)cc4)CC3)cc2)cc1[N+](=O)[O-]` (10 µM) was tested, and the morphology score [1] was 0.105 and the SARS-CoV-2 infection rate [2] was 108% (inactive).

With `O=C1NC(=O)C(c2cnc3ccccn23)=C1c1cn2c3c(cc(F)cc13)CN(C(=O)N1CCCCC1)CC2` (10 µM) the morphology score [1] was -0.436 and the SARS-CoV-2 infection rate [2] was 105% (inactive).

`Cn1c(COP(=O)(NCCBr)NCCBr)cnc1[N+](=O)[O-]` (10 µM) was tested, and the morphology score [1] was 0.0413 and the SARS-CoV-2 infection rate [2] was 106% (inactive).

In the case of `O=C(N[C@H]1CN2CCC1CC2)c1ccc(Cl)cc1` (10 µM), the morphology score [1] is reported as -0.0585 and the SARS-CoV-2 infection rate [2] is reported as 99.5% (inactive).

`CCN(CC)C(=O)[C@@]1(c2ccccc2)C[C@H]1CN` [milnacipran] (10 µM) was tested, and the morphology score [1] was 0.0186 and the SARS-CoV-2 infection rate [2] was 105% (inactive).

For `CC[C@H]1CN2CC[C@H]1C[C@@H]2[C@@H](O)c1ccnc2ccc(OC)cc12` [hydroquinidine] (10 µM), the morphology score [1] was 0.301 and the SARS-CoV-2 infection rate [2] was 90% (inactive).

In the case of `CC[C@H]1[C@@H](O)[C@@H]2[C@H](CC[C@]3(C)[C@@H]([C@H](C)CCOS(=O)(=O)O)CC[C@@H]23)[C@@]2(C)CC[C@@H](O)C[C@@H]12` (10 µM), the morphology score [1] is reported as -0.0685 and the SARS-CoV-2 infection rate [2] is reported as 106% (inactive).

For `CCCC(=O)O` [sodium-butyrate] (10 µM), the morphology score [1] was 0.0558 and the SARS-CoV-2 infection rate [2] was 110% (inactive).

`CC(C)=CCC/C(C)=C/CC/C(C)=C/C=C/C(C)=C/C(=O)O` [peretinoin] (10 µM) was tested, and the morphology score [1] was -0.00242 and the SARS-CoV-2 infection rate [2] was 108% (inactive).

`NCC(=O)N1C[C@H](NC(=O)c2ccccc2)C[C@H]1C(=O)O` [danegaptide] (10 µM) was tested, and the morphology score [1] was 0.0415 and the SARS-CoV-2 infection rate [2] was 105% (inactive).

For `COc1ccc(-n2nc(CCC(=O)N(C)O)cc2-c2ccc(Cl)cc2)cc1` [tepoxalin] (0.833333 µM), the morphology score [1] was 0.0433 and the SARS-CoV-2 infection rate [2] was 104% (inactive).

For `Cc1c(I)c(=O)n(-c2ccccc2)n1C` [iodoantipyrine] (10 µM), the morphology score [1] was 0.0311 and the SARS-CoV-2 infection rate [2] was 118% (inactive).

`CCOc1ccccc1C(N)=O` [ethenzamide] (10 µM) was tested, and the morphology score [1] was -0.0139 and the SARS-CoV-2 infection rate [2] was 118% (inactive).

In the case of `COC(=O)C1=CO[C@@H](O[C@@H]2O[C@H](CO)[C@@H](O)[C@H](O)[C@H]2O)[C@@H]2C(CO)=CC[C@H]12` [geniposide] (10 µM), the morphology score [1] is reported as -0.322 and the SARS-CoV-2 infection rate [2] is reported as 116% (inactive).

With `O=C(NC(O)C(Cl)(Cl)Cl)NC(O)C(Cl)(Cl)Cl` (stereo unspecified) [dicloralurea] (10 µM) the morphology score [1] was 0.108 and the SARS-CoV-2 infection rate [2] was 106% (inactive).

`Nc1ccc(O)c(C(=O)O)c1` [mesalazine] (10 µM) was tested, and the morphology score [1] was 0.0799 and the SARS-CoV-2 infection rate [2] was 93.5% (inactive).

With `COc1ccc(/C=C/CCCCOc2ccc(C(=O)c3cccc(C(=O)O)c3)cc2CCC(=O)O)cc1` (10 µM) the morphology score [1] was 0.0773 and the SARS-CoV-2 infection rate [2] was 95% (inactive).

`CC/C(=C(\c1ccc(O)cc1)c1ccc(OCCNC)cc1)c1ccccc1` [Endoxifen HCl] (10 µM) was tested, and the morphology score [1] was 0.817 and the SARS-CoV-2 infection rate [2] was 26% (active).

`Cc1cc(S(=O)(=O)O)c2c(C)ccc(C(C)C)cc1-2` [sodium-gualenate] (10 µM) was tested, and the morphology score [1] was 0.0593 and the SARS-CoV-2 infection rate [2] was 96.5% (inactive).

With `O=c1oc2cc(O)ccc2s1` [tioxolone] (10 µM) the morphology score [1] was 0.0494 and the SARS-CoV-2 infection rate [2] was 104% (inactive).

With `Nc1ccncc1` [dalfampridine] (10 µM) the morphology score [1] was 0.0807 and the SARS-CoV-2 infection rate [2] was 103% (inactive).

With `COc1ccc(CN(C(=O)[C@@H](N)Cc2c(C)cc(C(N)=O)cc2C)[C@@H](C)c2ncc(-c3ccccc3)[nH]2)cc1C(=O)O` [eluxadoline] (10 µM) the morphology score [1] was 0.15 and the SARS-CoV-2 infection rate [2] was 117% (inactive).

In the case of `COc1ccc2c(c1)C=C1Cn3c-2c(C2CCCCC2)c2ccc(cc23)C(=O)NS(=O)(=O)N(C)CCOCCN(C)C1=O` (10 µM), the morphology score [1] is reported as 0.153 and the SARS-CoV-2 infection rate [2] is reported as 97.5% (inactive).

In the case of `CN1CCC(c2c[nH]c3ccc(O)cc23)CC1` (10 µM), the morphology score [1] is reported as 0.214 and the SARS-CoV-2 infection rate [2] is reported as 101% (inactive).

`Nc1nc(=O)c2sc(=O)n([C@@H]3O[C@H](CO)[C@@H](O)[C@H]3O)c2[nH]1` (10 µM) was tested, and the morphology score [1] was 0.013 and the SARS-CoV-2 infection rate [2] was 100% (inactive).
